These results are taken from PubChem BioAssay (EPA / NIEHS).

The structures appear in SMILES notation. Calls of active or inactive are those of the source. The calls were made as follows: active = hit-call score of the fitted dose curve at least 0.9, where 1 is the maximum; inactive = score below 0.9.

Common to all, as to conditions: mRNA level, 48 h; actives raise or lower the signal
Read-out in assay [1]: Cytochrome P450 4A22 (Homo sapiens) (UniProt Q5TCH4)
Nature of the assay: LTEA_HepaRG_CYP4A22: Life Technologies and Expression Analysis (LTEA) Assay for Cytochrome P450 4A22 (CYP4A22) using HepaRG (AID 2283495). The gist of the method:
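Concentration-response (8 points, max 100 uM, 0.5% DMSO) in human HepaRG liver cells after 48 h exposure. CYP4A22 mRNA by TaqMan qRT-PCR with housekeeping-gene normalization.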

Read-out in assay [2]: Cytochrome P450 7A1 (Homo sapiens) (UniProt P22680)
Nature of the assay: LTEA_HepaRG_CYP7A1: Life Technologies and Expression Analysis (LTEA) Assay for Cytochrome P450 7A1 (CYP7A1) using HepaRG (AID 2283496). The gist of the method: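 Gene expression endpoint in human HepaRG liver cells treated for 48 h with test chemicals (up to 100 uM, 0.5% DMSO). Values come from bidirectional concentration-response fitting versus DMSO.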

Read-out in assay [3]: Glutathione S-Transferase (GSTA2), GSTA2 (gene 2939)
Nature of the assay: LTEA_HepaRG_GSTA2: Life Technologies and Expression Analysis (LTEA) Assay for Glutathione S-Transferase (GSTA2) using HepaRG (AID 2283497). The method in brief:
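Differentiated human HepaRG cells were exposed in duplicate for 48 h in serum-free induction medium, 8 points from 100 uM top in half-log steps, 0.5% DMSO. GSTA2 mRNA was measured by TaqMan qRT-PCR, normalized to ACTB, GAPDH and POLR2A; bidirectional fit versus DMSO.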

Read-out in assay [4]: Glutamate-cysteine ligase catalytic (GCLC), GCLC (gene 2729)
Description: LTEA_HepaRG_GCLC: Life Technologies and Expression Analysis (LTEA) Assay for Glutamate-cysteine ligase catalytic (GCLC) using HepaRG (AID 2283498). The method in brief:
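Differentiated HepaRG cells exposed 48 h in serum-free induction medium, eight-point half-log series topping at 100 uM in 0.5% DMSO, duplicates. GCLC mRNA by qRT-PCR normalized to ACTB, GAPDH and POLR2A, fitted bidirectionally versus DMSO.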

Read-out in assay [5]: Glutamate-cysteine ligase regulatory (GCLM), GCLM (gene 2730)
Nature of the assay: LTEA_HepaRG_GCLM: Life Technologies and Expression Analysis (LTEA) Assay for Glutamate-cysteine ligase regulatory (GCLM) using HepaRG (AID 2283500). The gist of the method:
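Human liver HepaRG cultures receive test chemicals for 48 hours at up to 100 uM in 0.5% DMSO. GCLM expression is measured by qRT-PCR and analysed for increases or decreases against vehicle.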

Read-out in assay [6]: Heat shock 70 kDa protein 1 (HSPA1A), gene 3303
Description: LTEA_HepaRG_HSPA1A: Life Technologies and Expression Analysis (LTEA) Assay for Heat shock 70 kDa protein 1 (HSPA1A) using HepaRG (AID 2283502). The gist of the method:
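HSPA1A induction in human HepaRG liver cells is measured after 48 h of chemical treatment (100 uM maximum, 0.5% DMSO vehicle). Expression comes from qRT-PCR normalized to endogenous controls.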

Read-out in assay [7]: Hypoxia-inducible factor 1-alpha (Homo sapiens) (UniProt Q16665)
Nature of the assay: LTEA_HepaRG_HIF1A: Life Technologies and Expression Analysis (LTEA) Assay for Hypoxia-inducible factor 1 (HIF1A) Trancription factor using HepaRG (AID 2283503).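 Also: HIF1A transcript by TaqMan qRT-PCR normalized to ACTB GAPDH and POLR2A.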 The gist of the method:
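HepaRG, 48 h exposure, 8-pt half-log series from 100 uM, 0.5% DMSO vehicle, duplicates. Readout: HIF1A transcript by qRT-PCR (Fluidigm array), housekeeping-normalised. Bidirectional curve fit vs DMSO baseline.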

Read-out in assay [8]: 3-Hydroxy-3-Methylglutaryl-CoA Synthase 2 (HMGCS2), HMGCS2 (gene 3158)
Description: LTEA_HepaRG_HMGCS2: Life Technologies and Expression Analysis (LTEA) Assay for 3-Hydroxy-3-Methylglutaryl-CoA Synthase 2 (HMGCS2) using HepaRG (AID 2283504). The gist of the method:
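This steatosis marker was read as HMGCS2 mRNA change in HepaRG cells treated 48 h with up to 100 uM chemical. Normalisation used housekeeping genes; activity in either direction was fitted relative to 0.5% DMSO vehicle.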

Read-out in assay [9]: Insulin Like Growth Factor 1 (IGF1), IGF1 (gene 3479)
Description: LTEA_HepaRG_IGF1: Life Technologies and Expression Analysis (LTEA) Assay for Insulin Like Growth Factor 1 (IGF1) using HepaRG (AID 2283506). The method in brief:
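Using human HepaRG liver cells, IGF1 transcript induction or suppression is measured 48 h after dosing across eight concentrations capped at 100 uM. Values derive from bidirectional concentration-response fitting with DMSO as baseline.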

Read-out in assay [10]: Intercellular Adhesion Molecule 1 (ICAM1), ICAM1 (gene 3383)
Description: LTEA_HepaRG_ICAM1: Life Technologies and Expression Analysis (LTEA) Assay for Intercellular Adhesion Molecule 1 (ICAM1) using HepaRG (AID 2283507). The method in brief: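 Using the human liver line HepaRG, compounds are tested in duplicate over 48 h at concentrations up to 100 uM. Expression is determined by TaqMan qRT-PCR, normalized to endogenous controls, and analysed relative to 0.5% DMSO vehicle.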

Read-out in assay [11]: Insulin-like growth factor-binding protein 1 (IGFBP1), IGFBP1 (gene 3484)
Description: LTEA_HepaRG_IGFBP1: Life Technologies and Expression Analysis (LTEA) Assay for Insulin-like growth factor-binding protein 1 (IGFBP1) using HepaRG (AID 2283508). The gist of the method:
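HepaRG, 48 h, 8 conc. (max 100 uM, half-log), duplicates, 0.5% DMSO. Readout: TaqMan qRT-PCR, ACTB/GAPDH/POLR2A normalisation. Fit: bidirectional vs DMSO.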

Read-out in assay [12]: Interleukin 6 Receptor (IL6R), IL6R (gene 3570)
Nature of the assay: LTEA_HepaRG_IL6R: Life Technologies and Expression Analysis (LTEA) Assay for Interleukin 6 Receptor (IL6R) using HepaRG (AID 2283510).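 As to AC50: TaqMan qRT-PCR signal normalized to ACTB GAPDH and POLR2A housekeeping genes.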 The gist of the method: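 Concentration-response in human liver HepaRG cells: eight concentrations from 100 uM downward by half-logs, 48 h exposure, 0.5% DMSO vehicle. IL6R mRNA change measured by qRT-PCR and fitted in both directions relative to vehicle.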

Read-out in assay [13]: Potassium channel subfamily K member 1 (KCNK1), KCNK1 (gene 3775)
Nature of the assay: LTEA_HepaRG_KCNK1: Life Technologies and Expression Analysis (LTEA) Assay for Potassium channel subfamily K member 1 (KCNK1) using HepaRG (AID 2283511). The gist of the method: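 Differentiated HepaRG cells, 48 h exposure in serum-free induction medium with 0.5% DMSO; 8 concentrations, half-log from 100 uM, duplicate. KCNK1 mRNA by qRT-PCR, normalized to ACTB, GAPDH, POLR2A; bidirectional fit vs DMSO.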

Read-out in assay [14]: Keratin 19 (KRT19), KRT19 (gene 3880)
Description: LTEA_HepaRG_KRT19: Life Technologies and Expression Analysis (LTEA) Assay for Keratin 19 (KRT19) using HepaRG (AID 2283512). The method in brief: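 Readout is qRT-PCR of KRT19 mRNA, normalized to ACTB, GAPDH and POLR2A, from HepaRG cells treated 48 h with eight-point half-log dilutions topping at 100 uM. Activity in either direction is scored relative to 0.5% DMSO vehicle.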

Read-out in assay [15]: JUN Transcription Factor, JUN (gene 3725)
Description: LTEA_HepaRG_JUN: Life Technologies and Expression Analysis (LTEA) Assay for JUN Transcription Factor using HepaRG (AID 2283513). The method in brief: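 Human HepaRG liver cells receive test chemicals in 0.5% DMSO for 48 h across an eight-point range topping at 100 uM. Expression changes in JUN are scored in both directions against the DMSO vehicle.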

Read-out in assay [16]: Lipase C (LIPC), LIPC (gene 3990)
Description: LTEA_HepaRG_LIPC: Life Technologies and Expression Analysis (LTEA) Assay for Lipase C (LIPC) using HepaRG (AID 2283514). The gist of the method:
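HepaRG cells, 48 h after plating, treated in duplicate for 48 h in serum-free induction medium over 8 half-log concentrations from 100 uM, 0.5% DMSO. LIPC mRNA by TaqMan qRT-PCR normalized to ACTB/GAPDH/POLR2A; bidirectional fit versus DMSO.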

Read-out in assay [17]: HGF (gene 3082)
Nature of the assay: LTEA_HepaRG_HGF: Life Technologies and Expression Analysis (LTEA) Assay for Hepatocyte Growth Facto (HGF) using HepaRG (AID 2283505). The gist of the method:
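Using HepaRG monolayers kept in 0.5% DMSO, chemicals were tested in duplicate over eight half-log concentrations from 100 uM for 48 h. Endpoint: HGF mRNA change relative to DMSO, normalized to ACTB/GAPDH/POLR2A.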

Read-out in assay [18]: Interleukin 6 (IL6), IL6 (gene 3569)
Description: LTEA_HepaRG_IL6: Life Technologies and Expression Analysis (LTEA) Assay for Interleukin 6 (IL6) using HepaRG (AID 2283509). The gist of the method: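 HepaRG cells exposed in duplicate for 48 h to eight half-log concentrations, top 100 uM, in 0.5% DMSO serum-free induction medium. mRNA measured by qRT-PCR, normalized to ACTB, GAPDH and POLR2A. Bidirectional fit versus DMSO.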

Read-out in assay [19]: Glutathione S-transferase M3 (GSTM3), GSTM3 (gene 2947)
Nature of the assay: LTEA_HepaRG_GSTM3: Life Technologies and Expression Analysis (LTEA) Assay for Glutathione S-transferase M3 (GSTM3) using HepaRG (AID 2283501). The method in brief:
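Expression of GSTM3 is determined by qRT-PCR in human liver HepaRG cells treated 48 h with an 8-point half-log range from 100 uM in 0.5% DMSO.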

Hypoxia-inducible factor 1-alpha (Homo sapiens), sequence (Q16665 whole entry, looked up): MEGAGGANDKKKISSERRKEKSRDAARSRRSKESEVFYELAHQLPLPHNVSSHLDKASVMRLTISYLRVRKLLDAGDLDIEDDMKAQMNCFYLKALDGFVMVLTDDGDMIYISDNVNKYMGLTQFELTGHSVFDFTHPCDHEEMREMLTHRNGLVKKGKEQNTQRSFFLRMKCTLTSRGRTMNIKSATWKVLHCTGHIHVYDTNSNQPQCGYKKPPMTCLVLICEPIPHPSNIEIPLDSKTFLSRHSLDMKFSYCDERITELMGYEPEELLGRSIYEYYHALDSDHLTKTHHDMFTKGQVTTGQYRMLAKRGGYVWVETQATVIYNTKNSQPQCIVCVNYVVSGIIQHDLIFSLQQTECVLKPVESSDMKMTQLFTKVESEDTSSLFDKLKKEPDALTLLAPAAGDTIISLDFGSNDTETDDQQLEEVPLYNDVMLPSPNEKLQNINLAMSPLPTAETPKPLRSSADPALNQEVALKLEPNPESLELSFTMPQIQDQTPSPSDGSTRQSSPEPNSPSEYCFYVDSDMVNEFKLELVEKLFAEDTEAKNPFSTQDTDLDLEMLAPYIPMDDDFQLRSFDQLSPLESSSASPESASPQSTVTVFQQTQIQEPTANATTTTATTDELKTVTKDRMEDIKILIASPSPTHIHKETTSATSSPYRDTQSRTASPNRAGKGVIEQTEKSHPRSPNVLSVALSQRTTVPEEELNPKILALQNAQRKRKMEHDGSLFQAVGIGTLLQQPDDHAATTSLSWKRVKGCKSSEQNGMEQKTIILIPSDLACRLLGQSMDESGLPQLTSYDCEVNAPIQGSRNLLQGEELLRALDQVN

`CCO[Si](CCCNC(N)=O)(OCC)OCC`: the result in [1], in [2], in [3], in assay [4], in [5] and in assay [6] was inactive. Further, the result in [7], in assay [8], in assay [9], in [10], in assay [11] and in assay [12] was inactive. Moreover, the outcome in assay [13], in assay [14], in [15] and in [16] was inactive.
Take `CCCCCCCCOc1ccc(C(=O)c2ccccc2)c(O)c1`: the result in [1], in assay [2], in [3], in assay [4], in assay [5] and in assay [6] was inactive. For the same compound, the outcome in [7], in assay [8], in [17], in assay [9], in assay [10] and in [11] was inactive. The result in assay [18], in [12], in [14], in assay [15] and in assay [16] was inactive.
For `CCCCCCCCCCCC[N+](C)(C)C`, the result in [1], in assay [4] and in assay [12] was inactive. Besides, the AC50 – broadly, the midpoint of the concentration-response curve, whichever way the signal moves – in assay [2] is 85.8 µM (active); in assay [3] it was 93.7 µM (active); in [5], 84.1 µM (active); in assay [6], 80.9 µM (active); in [7], 83.3 µM (active); in [8], 95.9 µM (active). Also, the half-maximal activity concentration (AC50) in assay [17] was 90.1 µM (active); in assay [9] it was 77.5 µM (active); in [10] it was 76.4 µM (active); in assay [11] it was 84.2 µM (active); in assay [14], 50 µM (active); in assay [15] it was 82.8 µM (active). The AC50 in [16] was 89.2 µM (active).
As for `COc1cccc([C@H](O)C2CCN(CCc3ccc(F)cc3)CC2)c1OC`, the compound was called inactive in assay [1], in assay [2], in assay [3], in [4], in assay [5] and in [6]. The compound was classed as inactive in [7], in assay [8], in assay [17], in assay [9], in [10] and in [12]. Moreover, the call in assay [15] and in assay [16] was inactive. In addition, the results for the AC50 in assay [19], in assay [11] and in assay [14] were 72.9 µM (active), 33.6 µM (active) and 15.3 µM (active), respectively.
For `CC[C@@H]1C[C@H](N(Cc2cc(C(F)(F)F)cc(C(F)(F)F)c2)C(C)=O)c2cc(C(F)(F)F)ccc2N1C(=O)OC(C)C`, the AC50 in assay [1] is 9.62 µM (active); in assay [9], 5.09 µM (active). Moreover, the call in [2], in [3], in assay [4], in [5], in [19] and in assay [6] was inactive. The compound was called inactive in [7], in assay [8], in assay [10], in assay [11], in [18] and in assay [12]. Further, the compound was classed as inactive in [14], in assay [15] and in assay [16].
Regarding `CC(C)(C)c1csc(-c2cc3cc(OCc4ccccc4CC(=O)O)ccc3o2)n1`, the AC50 in [1] is 23.3 µM (active); in [2], 22.5 µM (active); in assay [3], 31.9 µM (active); in [4], 77.2 µM (active); in assay [5] it was 85.4 µM (active); in [6] it was 78 µM (active). The AC50 in assay [7] is 87.3 µM (active); in assay [8], 31.6 µM (active); in assay [9], 12.4 µM (active); in assay [11], 32.2 µM (active); in [12] it was 50 µM (active); in assay [15] it was 78.9 µM (active). Besides, the AC50 in [16] is 25.1 µM (active). For the same compound, the outcome in [10] and in assay [14] was inactive.
